# Compound activity: PubChem, The Scripps Research Institute Molecular Screening Center
# HTR5A inv ag: HTR5A inverse agonists in luminescence cell assay, primary screen, counter-screen for OPRM1-OPRD1 heterodimer inverse agonist project, full-deck HTS. inhibition, % at 9.3 µM. AID 504634, 2011. 340,000 compounds, 0.083% hits. HTR5A cell line, inverse agonism. 5-hydroxytryptamine receptor 5A (Homo sapiens), P47898; in the data active = inhibition mostly above about 23%, no sharp cut-off; inactive = mostly below about 18%;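 also: 0% = cells with DMSO and 100% = no-cell wells with DMSO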
# Target sequence (P47898 whole entry, looked up): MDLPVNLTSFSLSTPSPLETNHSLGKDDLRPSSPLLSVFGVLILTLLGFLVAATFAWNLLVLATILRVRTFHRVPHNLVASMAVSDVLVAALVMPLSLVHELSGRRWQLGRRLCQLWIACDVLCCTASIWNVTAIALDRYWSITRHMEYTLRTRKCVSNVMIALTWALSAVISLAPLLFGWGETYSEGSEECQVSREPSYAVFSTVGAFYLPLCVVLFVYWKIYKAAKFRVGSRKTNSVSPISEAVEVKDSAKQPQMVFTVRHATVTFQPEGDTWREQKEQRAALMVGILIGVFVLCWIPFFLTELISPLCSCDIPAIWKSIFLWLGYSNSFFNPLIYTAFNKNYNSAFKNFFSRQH
# MOR-DOR inv ag-1: inverse agonists of MOR-DOR heterodimerization, primary screen, cell-based, luminescence; Mu-type opioid receptor (Homo sapiens) + Delta-type opioid receptor (Homo sapiens), …; 340,000 compounds, 0.21% hits; AID 504357, 2011; inhibition, % at 9.3 µM; cell-based MOR-DOR heterodimer luminescence, inverse agonism; in the data active = inhibition above about 22%, passing the limit was not always enough;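 also: 0% = cells with DMSO and 100% = wells without cells with DMSO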
# HTR5A ag ctr: HTR5A agonists in luminescence cell assay, primary screen, counter-screen for OPRM1-OPRD1 heterodimer agonist project, full-deck HTS. 5-hydroxytryptamine receptor 5A (Homo sapiens), P47898. cell-based. activation, % at 9.3 µM. 340,000 compounds, 0.61% hits. AID 504692, 2011; in the data active = activation mostly above about 9.5%, no sharp cut-off; inactive = mostly below about 7.6%;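 also: 0% = cells with vehicle only and 100% = reference agonist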
# MOR-DOR ag-1: agonists of OPRM1-OPRD1 heterodimerization, primary screen, cell-based, luminescence | 340,000 compounds, 0.3% hits | cells | AID 504326, 2011 | Mu-type opioid receptor (Homo sapiens) + Delta-type opioid receptor (Homo sapiens), … | activation, % at 9.3 µM;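 also: 0% = vehicle-treated cells and 100% = reference agonist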
# MOR-DOR inv ag-2: inverse agonists of MOR-DOR heterodimerization, counter-screen for HTR5A inverse agonist project, cell-based, luminescence | shares compounds with HTR5A inv ag | U2OS counter-screen cells, complementation luminescence | inhibition, % at 9.3 µM | 190 tested, under 10 active | AID 504912, 2011; call rule not given here;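 also: 0% = cells with DMSO and 100% = wells without cells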
# HTR5A inv confrm: HTR5A inverse agonists, retest of hits, confirmation, cell-based, luminescence; shares compounds with HTR5A inv ag; HTR5A-expressing cells, inverse agonism; inhibition, % at 9.3 µM; 190 tested, under 10 active; call rule not given here;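 also: 0% = cells with DMSO and 100% = no cells with DMSO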
# MOR-DOR ag-2: OPRM1-OPRD1 heterodimerization promoters, counter-screen for HTR5A agonist project, cell-based, luminescence; shares compounds with HTR5A ag ctr; U2OS counter-screen cells, complementation luminescence, 3 h; activation, % at 9.3 µM; 800 compounds, 13% hits
# HTR5A ag conf: HTR5A agonists, retest of hits, confirmation, cell-based, luminescence | shares compounds with HTR5A ag ctr | HTR5A agonist cell assay | activation, % at 9.3 µM | 800 compounds, 17% hits | AID 504915, 2011; in the data active = activation above about 17%;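 also: 0% = cells with vehicle only and 100% = full reference agonist response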
# An asterisk follows results filed as active; i = inactive; / = not tested or not shown. This is a sample that favours compounds with a hit; in the whole collection about 1.1% have one here. Rule as the data show it, unless noted: active = activation above about 18%; inactive = the rest.
SMILES,HTR5A inv ag,MOR-DOR inv ag-1,HTR5A ag ctr,MOR-DOR ag-1,MOR-DOR ag-2,HTR5A ag conf,others
Cc1cccc(NC(=O)c2cc(-c3cc(C)c(C)cc3O)n[nH]2)c1,7,-19,-2,4,/,/,
CCc1ccc(NC(=O)Cn2nnc(C(=O)NCc3ccco3)c2N)cc1,15,4,-2,-1,/,/,
COc1ccc(CN2C(=O)c3cccnc3C2=O)cc1S(=O)(=O)NC1CCCCC1C (stereo unspecified),8,11,-5,-2,/,/,
CCn1c(=O)c(C(=O)Nc2ncccc2O)c(O)c2ccccc21,-9,16,3,-3,/,/,
O=C(C1=COCCO1)N1CCN(c2nc3ccc([N+](=O)[O-])cc3s2)CC1,-49,7,16*,-1,83*,6,
COc1ccc(Cl)cc1NC(=S)NCc1ccccn1,3,15,2,-3,/,/,
CC(=O)Nc1ccc(N2C(=O)CSC2c2ccccc2)cc1 (stereo unspecified),3,3,-1,-1,/,/,
Cc1c(N2C(=O)/C(=C/c3ccc(N(C)C)cc3)N(C)C2=S)c(=O)n(-c2ccccc2)n1C,29*,8,-7,-2,/,/,MOR-DOR inv ag-2=i;HTR5A inv confrm=-12
CC(C)C(=O)NCCc1nc(-c2ccccc2Cl)no1,38*,3,2,0,/,/,MOR-DOR inv ag-2=-19;HTR5A inv confrm=0
COc1cccc(N2CCN(Cc3ccco3)CC2)c1,-43,7,15*,-1,1,-6,
COc1cccc(N=C(N)N=C(N)N)c1,-43,-2,16*,0,2,2,
Cc1nc(N)nc(N)c1CCCc1ccc(Cl)c(Cl)c1,-30,-8,18*,2,1,0,
CC(C)(C)OC(=O)C[C@@H]1C/C=C\C[C@@H](CC(=O)N[C@H](CO)Cc2ccccc2)C(=O)N2CCC[C@@H]2COC1=O,2,18,16*,-3,23*,-1,
CN(C)S(=O)(=O)c1ccc(NC(=O)COc2cccc3c2OC(C)(C)C3)cc1,-104,6,24*,-1,4,46*,
CN(C(=O)c1cccc(NC(=O)Cc2cccc(NC(=O)C3CCN(C(=O)C4CCCCC4)CC3)c2)c1)C1CCC1,-2,0,1,0,/,/,
O=C1CN(N=Cc2ccco2)C(=O)N1,-13,18,3,-4,/,/,
Cc1[nH][nH]c(=O)c1C=NCc1ccc(Cl)cc1,3,9,5,-2,/,/,
COc1cccc(NC(=O)COc2ccc(S(=O)(=O)NC(C)C)cc2)c1,-37,2,15*,-1,2,2,
Cc1ccc(N2CC(C(=O)N3CCN(Cc4ccc5c(c4)OCO5)CC3)CC2=O)cc1 (stereo unspecified),-6,5,3,-1,/,/,
Cc1nn(Cc2ccc(F)cc2)c2sc(C(=O)Nc3nccs3)cc12,-57,-66,21*,9,4,0,
Cc1cccc(C(=O)O/N=C2\CCSc3ccc(C)cc32)c1,10,-8,15*,2,7,41*,
COc1ccc(OC)c(C2SCCN2S(=O)(=O)c2cccc(C(F)(F)F)c2)c1 (stereo unspecified),-39,-18,17*,3,3,-4,
OCC[C@@H]1C[C@H](O)[C@@H](O)[C@@]2(OCCCc3ccccc32)O1,44*,0,-17,0,/,/,MOR-DOR inv ag-2=-5;HTR5A inv confrm=3
CC(COc1ccc(C(C)C)cc1)NC(=O)c1ccc(Br)o1 (stereo unspecified),13,-25,-4,4,/,/,
Cc1cccc(OCC(=O)NCC(=O)N/N=C/c2ccc(O)cc2O)c1,9,7,-4,-1,/,/,
SMILES,HTR5A inv ag,MOR-DOR inv ag-1,HTR5A ag ctr,MOR-DOR ag-1,MOR-DOR ag-2,HTR5A ag conf,others
Clc1ccc(C#Cc2cccnc2)cc1,5,4,-2,-1,/,/,
CC(=O)c1cccc(NC(=O)NCc2ccccn2)c1,-33,-5,1,1,/,/,
CSc1ccc(/C=N/n2c(Cc3ccc(Br)cc3)n[nH]c2=S)cc1,32*,-30,-13,6,/,/,MOR-DOR inv ag-2=-39;HTR5A inv confrm=13
COc1ccccc1NS(=O)(=O)c1cccc(C(=O)NCC(c2ccccc2OC)N2CCCC2)c1 (stereo unspecified),9,5,10,-1,/,/,
COc1cc(OCc2ccc(C)cc2)ccc1CNC[C@H]1O[C@@H](n2cnc(C(N)=O)n2)[C@H](O)[C@@H]1O,4,4,-1,-1,/,/,
COc1cc(C(=O)OCC(=O)NC2CC2)ccc1OCCC(C)C,-20,5,7,-1,/,/,
O=C(NN1C(=O)/C(=C/c2ccc(O)c(O)c2)SC1=S)c1ccccc1,31*,30,-8,-6,/,/,MOR-DOR inv ag-2=-173;HTR5A inv confrm=-2
CC(C)(C)OC(=O)C[C@@H]1C/C=C\C[C@@H](CC(=O)N[C@H](CO)Cc2ccccc2)C(=O)N2CCC[C@H]2COC1=O,-21,6,-2,-1,/,/,
CC(=O)c1ccc(NC(=O)CN2CCOCC2)cc1,5,5,-1,-1,/,/,
Cc1cccc(C)c1NC(=O)NC1(C(=O)NCC2CCCO2)CCCCC1 (stereo unspecified),-5,-24,2,3,/,/,
Oc1ccc(C[C@H]2CNC(=S)N2CC2CCCN2C[C@H](Cc2ccc(O)cc2)N2C[C@H](Cc3ccc(O)cc3)N(CC3CCCCC3)C2=S)cc1 (stereo partly specified),-11,4,3,-1,/,/,
CC(=O)Nc1sc2c(c1C(c1ccccn1)N1CCCC1)CCCC2 (stereo unspecified),12,10,-5,-2,/,/,
CCCCCCCCCCCCCCCC[n+]1cccc2ccccc21,-36,-74,20*,15,494*,7,
Nc1nc(NCCc2ccccc2)nc(NCCO)c1[N+](=O)[O-],5,20,-1,-5,/,/,
CC(C)(CNC(=O)CO/N=C1/C=C2CCC3C(C(O)C[C@@]4(C)C3CC[C@]4(O)C(=O)CO)[C@@]2(C)CC1)C(O)C(=O)O (stereo partly specified),9,3,-3,-1,/,/,
O=C(NC1CC1)c1cccc(NC(=O)C2CCN(S(=O)(=O)c3cccc(C(F)(F)F)c3)CC2)c1,7,0,2,0,/,/,
Cc1cc(C)c(COc2ccc(/C=N/n3c(C)n[nH]c3=S)cc2)c(C)c1,37*,-14,-10,3,/,/,MOR-DOR inv ag-2=-51;HTR5A inv confrm=-7
Cc1ccc(OCC(=O)NN=C2C3CC4CC(C3)CC2C4)cc1,-22,5,9,-1,/,/,
O=S(NCc1ccco1)C12CC3CC(CC(C3)C1)C2 (stereo unspecified),40*,12,-1,-3,/,/,MOR-DOR inv ag-2=-299;HTR5A inv confrm=-20
CCCn1cc(S(=O)(=O)c2ccc(Cl)cc2)c(=O)c2cc(OC)ccc21,-4,17,-2,-3,/,/,
